From PubChem BioAssay (NCATS)
Inconclusive results are not listed. Active and inactive are the calls of the source. Unless noted, the call rests on the fitted dose curve; in most records, active means well fitted curve in the direction sought with a large enough effect; inconclusive means small, poorly fitted or top-dose-only effect, or another doubt; inactive means no such curve, though single readings can be large; an effect the other way counts as inactive or inconclusive.

Assays:
[1] = molecular target: Lysosomal acid glucosylceramidase (Homo sapiens) (UniProt P04062); test: Glucocerebrosidase-p2 (AID 348; in the data active means potency below about 10 µM; further: potency means the concentration at half of the fitted maximal effect); settings: purified GBA, blue fluorogenic substrate, 40 min
How it was run: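 Compounds titrated from 0.6 nM upwards against 0.2 nM enzyme in pH 5.9 citric acid/KH2PO4, taurocholate, tween-20; blue fluorogenic substrate 80 uM, 40 min room temperature, stopped and read Ex 365/Em 440 for AC50.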

[2] = AP1 Signaling Pathway (AID 357; active means well fitted curve in either direction with a large enough effect, not every such curve was filed as active; further: on the % scale 0 is the no-effect control and ±100 the full control effect); settings: ME-180 AP-1-bla reporter, EGF-induced, beta-lactamase ratio, 5 h; at 7.69 µM (top of the series) unless noted
How it was run: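 Modulation of EGF-driven AP-1 transcription was assessed with a beta-lactamase reporter in ME-180 cells. Compound and EC50 EGF were co-incubated 5 hours at 37 °C before 2.5-hour CCF4 loading at room temperature and dual-emission reading.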

[3] = molecular target: Cytochrome P450 1A2 (Homo sapiens) (UniProt P05177); test: p450-cyp1a2 (AID 410; calls by dose curve; further: potency means the concentration at half of the fitted maximal effect;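 on activity change, negative = inhibition: -100% = full effect of reference inhibitor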); settings: recombinant CYP1A2, luciferin-ME demethylation, luminescence; series mostly up to 57 µM
How it was run: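 Inhibition was calculated relative to 57 uM furafylline (full inhibition). The reaction used human CYP1A2 at 20nM with Luciferin-ME at its Km, 100uM, driven by an NADPH-regenerating system for 60 min at room temperature.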

[4] = Stat Signaling Pathway (AID 446; active means well fitted curve in either direction with a large enough effect, not every such curve was filed as active;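 further: ME-180 cervical cancer cells given 40 pM IL-6 alongside compound; SIE-controlled beta-lactamase reporter measured as 460/530 nm FRET emission ratio; on the % scale 0 is the no-effect control and ±100 the full control effect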); settings: ME-180 SIE beta-lactamase reporter, IL-6 stimulated, 5 h; at 7.69 µM (top of the series) unless noted
How it was run: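 ME-180 cells carrying a SIE-driven beta-lactamase reporter are stimulated with 40 pM IL-6 for 5 h at 37C in the presence of compound. The 460/530 nm FRET substrate ratio is read after 2.5 h at RT. Data are normalised to 300 pM IL-6 and to 125 nM JAK inhibitor controls.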

[5] = molecular target: Glucocorticoid receptor (Homo sapiens) (UniProt P04150); test: GR-EFC Redistribution (AID 451; calls by dose curve; further: potency means the concentration at half of the fitted maximal effect); settings: CHO-K1 GR-EFC translocation, beta-gal luminescence, 2 h
How it was run: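 CHO-K1 cells expressing nuclear EA and GR-ED fragments of b-gal; compounds titrated up to 46 uM final, 2 h at 37 C. GR nuclear translocation read as complemented b-gal luminescence after 1 h RT detection.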

[6] = molecular target: Mitogen-activated protein kinase 10 (Mus musculus) (UniProt Q61831); test: JNK3 AlphaScreen Assay (AID 530; active means well fitted curve in either direction with a large enough effect, not every such curve was filed as active;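 further: kinase came from lysate of stimulated human HepG2 cells; signal reports phosphorylation of biotinylated GST-cJun 1-79 at Ser73 with 10 µM ATP; on the % scale 0 is the no-effect control and ±100 the full control effect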); settings: JNK3 lysate, c-Jun phosphorylation; series mostly up to 57.1 µM
How it was run: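 qHTS format: compounds tested as titrations against IL-1beta/TNF-alpha-activated HepG2 lysate JNK3 with biotin-GST-cJun substrate and 10 uM ATP at room temperature. Loss of anti-phospho-cJun AlphaScreen signal indicates inhibition.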

[7] = molecular target: 3',5'-cyclic-AMP phosphodiesterase 4B (Homo sapiens) (UniProt Q07343); test: qHTS Assay for Inhibitors of PDE-IV (AID 607; active means well fitted activation curve with a large enough effect in the main read-out, with a control signal flat, not every such curve was filed as active; further: % of control where 0% means no effect); settings: HEK293 ACTOne CNG channel cells, membrane potential fluorescence; series mostly up to 22.9 µM
How it was run: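 HEK293 ACTOne cells with CNG channel (1000/well), endogenous PDE4; membrane potential dye, compounds up to 22.9 uM final. Fluorescence Ex 535/Em 590; RO 20-1724 (100 uM final) as reference.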

[8] = qHTS Assay for Lipid Storage Modulators (AID 1519; calls by dose curve); settings: Drosophila S3 cells, BODIPY lipid droplet/cell ratio, laser cytometry, cells loaded with oleic acid; for activity change, negative = inhibition: at 57.5 µM (top of the series)
How it was run: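 Cells seeded at 5,000 per well were treated with compounds over a concentration series and loaded with oleic acid (400 uM, as added). Lipid droplet fluorescence (488 nm excitation, 500-530 nm channel) was read by laser-scanning cytometry and normalized to 20 uM Triacsin C.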

[9] = Primary qHTS for small molecule stabilizers of the endoplasmic reticulum resident proteome: Secreted ER Calcium Modulated Protein (SERCaMP) assay (AID 1508630); settings: SH-SY5Y GLuc-SERCaMP (Gaussia luciferase released on ER calcium loss) secretion, thapsigargin, luminescence; series mostly up to 38.4 µM; further: on the % scale 0 is the no-effect control and ±100 the full control effect
How it was run: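 GLuc-SERCaMP-expressing SH-SY5Y cells, pretreated 16 h with compound, are challenged with thapsigargin to empty ER calcium stores; after 4 h, coelenterazine is added directly to the medium and luminescence is imaged.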

[10] = molecular target: Glucocorticoid receptor (Homo sapiens) (UniProt P04150); test: GR-GFP Redistribution (AID 450;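 active means compounds whose dose series gives a full or clear partial fitted curve of increased nuclear translocation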; further: potency means the concentration at half of the fitted maximal effect); settings: U2OS GR-GFP nuclear translocation, laser cytometry, 2 h
[11] = molecular target: Cytochrome P450 3A4 (Homo sapiens) (UniProt P08684); test: qHTS Assay for Inhibitors and Substrates of Cytochrome P450 3A4 (AID 884); settings: recombinant CYP3A4, Luciferin-PPXE luminescence; series mostly up to 57.1 µM; further: nearly all actives have a fitted effect of over 50% in size; further: potency means the concentration at half of the fitted maximal effect
How it was run: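 20 nM human CYP3A4 with 25 uM Luciferin-PPXE (at KM) in 200 mM KPO4, preincubated 10 min with compound; NADPH regeneration started a 60 min RT reaction. Luciferin detected by luminescence, normalized to 57 uM ketoconazole as full inhibition.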

[12] = molecular target: Cytochrome P450 3A4 (Homo sapiens) (UniProt P08684); test: qHTS Assay for Activators of Cytochrome P450 3A4 (AID 885); settings: recombinant CYP3A4, Luciferin-PPXE luminescence, 60 min; series mostly up to 57.1 µM; further: nearly all actives have a fitted effect of over 65% in size
How it was run: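 Human CYP3A4 (20 nM) with Luciferin-PPXE at 25 uM (its KM) in 200 mM KPO4; 10 min compound preincubation, then NADPH regeneration and 60 min reaction at RT. Luciferin read by luminescence; normalized to 57 uM ketoconazole full inhibition.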

[13] = molecular target: Cytochrome P450 2D6 (Homo sapiens) (UniProt P10635); test: qHTS Assay for Inhibitors and Substrates of Cytochrome P450 2D6 (AID 891); settings: recombinant CYP2D6, luciferin-ME EGE luminescence; series mostly up to 57.1 µM; further: nearly all actives have a fitted effect of over 60% in size; further: potency means the concentration at half of the fitted maximal effect
How it was run: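 Human CYP2D6 (5 nM) with 30 uM Luciferin-ME EGE (at Km) in 100 mM KPO4, compound preincubated 10 min, then NADPH regeneration system for 60 min at room temperature. Luciferin read by luminescence; normalized to 1.43 uM quinidine.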

[14] = Confirmation and Secondary Assay for Modulators of Hemoglobin Beta Chain Splicing at IVS2 654 locus (AID 910); settings: HeLa EGFP-654 splicing reporter, GFP fluorescence, 48 h; series mostly up to 38.3 µM;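 further: HeLa cells stably carrying EGFP split by mutant beta-globin IVS2-654 intron; % of control where 0% means no effect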
How it was run: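 HeLa cells stably expressing EGFP interrupted by β-globin IVS2-654 intron, seeded overnight in Opti-MEM/2% FCS, then treated 2 days at 37 °C. Restored splicing read as total peak GFP intensity per well by laser scanning cytometry (488 nm excitation, 500–520 nm emission); 500 nM antisense PNA as control.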

[15] = Confirmation and Secondary Assay for Modulators of Hemoglobin Beta Chain Splicing at IVS2 705 locus (AID 930); settings: HeLa EGFP-705 splicing reporter, GFP fluorescence, 48 h; series mostly up to 38.3 µM;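 further: HeLa cells stably expressing the EGFP-705 splicing reporter; GFP fluorescence per well restored by corrected splicing of the IVS2-705 intron in EGFP; % of control where 0% means no effect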
How it was run: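 Assay measures total GFP intensity per well in HeLa EGFP-705 cells after 2 days with compound; mis-splicing normally truncates EGFP, so fluorescence indicates corrected splicing.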

[16] = molecular target: Ubiquitin carboxyl-terminal hydrolase 1 (Homo sapiens) (UniProt O94782); test: Inhibitors of USP1/UAF1: Pilot qHTS (AID 504865); settings: purified USP1/UAF1, Ub-rhodamine cleavage fluorescence; series mostly up to 54.9 µM;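 further: rhodamine fluorescence freed from ubiquitin-rhodamine substrate followed over time; top concentration of the series differs between compounds; on the % scale 0 is the no-effect control and ±100 the full control effect; nearly all actives have a fitted effect of over 35% in size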
How it was run: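 In 50mM HEPES pH 7.8 containing 0.5mM EDTA, 1mM TCEP, 0.1 mg/ml BSA and 0.01% Tween-20, 1nM USP1/UAF1 is exposed to compound for 15 min, then Ub-Rho (150nM final) is added and fluorescence is read over time.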

[17] = molecular target: Cytochrome P450 2C9 (Homo sapiens) (UniProt P11712); test: qHTS Assay for Inhibitors and Substrates of Cytochrome P450 2C9 (AID 883); settings: recombinant CYP2C9, luciferin-H luminescence, 60 min; series mostly up to 57.1 µM; further: potency means the concentration at half of the fitted maximal effect; nearly all actives have a fitted effect of over 60% in size
How it was run: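 Human CYP2C9 (10nM) with Luciferin-H at 100uM (its KM) in 25mM KPO4; compound preincubated 10 min at 37C, then NADPH regeneration for 60 min at 37C. Luciferin read by luminescence after detection reagent; normalized to 57uM sulphaphenazole as full inhibition.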

[18] = qHTS Assay for Identification of Small Molecule Agonists for Hypoxia Response Element Signaling Pathway (AID 914; active means well fitted activation curve with a large enough effect in the signal ratio, with a control signal flat, not every such curve was filed as active; the % refers to the signal ratio; further: % of control where 0% means no effect); settings: ME-180 (cervical carcinoma) HRE-bla reporter, beta-lactamase ratio, CoCl2, 17 h; activation: stronger effect = higher value
How it was run: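 Compounds in a titration series were added to ME-180 reporter cells alongside an EC50 level of CoCl2. After 17 hours, beta-lactamase activity was read as the 460nm/530nm emission ratio of CCF4, giving AC50 values.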

[19] = measured here: cell count channel max response
[20] = measured here: lipid channel max response

Chain of Cytochrome P450 3A4 (Homo sapiens) (P08684 whole entry, looked up): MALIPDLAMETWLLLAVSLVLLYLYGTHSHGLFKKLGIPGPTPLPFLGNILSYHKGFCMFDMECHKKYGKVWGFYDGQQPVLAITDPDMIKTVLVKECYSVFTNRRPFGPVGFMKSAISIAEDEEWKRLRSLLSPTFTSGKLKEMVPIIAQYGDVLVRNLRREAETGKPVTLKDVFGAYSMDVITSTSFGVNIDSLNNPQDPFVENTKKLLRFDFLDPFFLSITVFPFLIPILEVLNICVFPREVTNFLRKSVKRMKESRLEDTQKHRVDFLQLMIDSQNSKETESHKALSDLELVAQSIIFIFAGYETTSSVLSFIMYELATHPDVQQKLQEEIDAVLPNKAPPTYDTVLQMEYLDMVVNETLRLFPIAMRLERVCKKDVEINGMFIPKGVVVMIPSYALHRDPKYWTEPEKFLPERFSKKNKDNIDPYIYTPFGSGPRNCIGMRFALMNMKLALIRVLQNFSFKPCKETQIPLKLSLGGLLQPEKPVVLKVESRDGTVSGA
Chain of Lysosomal acid glucosylceramidase (Homo sapiens) (P04062 whole entry, looked up): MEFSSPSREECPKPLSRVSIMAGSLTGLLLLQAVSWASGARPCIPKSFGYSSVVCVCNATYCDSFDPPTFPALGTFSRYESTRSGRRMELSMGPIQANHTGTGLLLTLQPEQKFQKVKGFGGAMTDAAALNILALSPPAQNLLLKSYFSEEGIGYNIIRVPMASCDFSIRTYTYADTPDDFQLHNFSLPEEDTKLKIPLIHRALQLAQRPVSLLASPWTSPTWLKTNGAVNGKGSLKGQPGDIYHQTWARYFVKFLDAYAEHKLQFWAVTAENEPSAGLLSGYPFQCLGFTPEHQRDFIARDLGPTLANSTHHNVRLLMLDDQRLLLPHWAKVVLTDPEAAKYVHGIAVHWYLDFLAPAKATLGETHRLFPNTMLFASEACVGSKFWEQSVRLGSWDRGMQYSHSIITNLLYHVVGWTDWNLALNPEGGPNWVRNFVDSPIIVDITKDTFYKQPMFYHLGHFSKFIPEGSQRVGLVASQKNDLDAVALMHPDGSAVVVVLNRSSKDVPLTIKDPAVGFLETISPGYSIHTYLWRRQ
Chain of Cytochrome P450 2C9 (Homo sapiens) (P11712 whole entry, looked up): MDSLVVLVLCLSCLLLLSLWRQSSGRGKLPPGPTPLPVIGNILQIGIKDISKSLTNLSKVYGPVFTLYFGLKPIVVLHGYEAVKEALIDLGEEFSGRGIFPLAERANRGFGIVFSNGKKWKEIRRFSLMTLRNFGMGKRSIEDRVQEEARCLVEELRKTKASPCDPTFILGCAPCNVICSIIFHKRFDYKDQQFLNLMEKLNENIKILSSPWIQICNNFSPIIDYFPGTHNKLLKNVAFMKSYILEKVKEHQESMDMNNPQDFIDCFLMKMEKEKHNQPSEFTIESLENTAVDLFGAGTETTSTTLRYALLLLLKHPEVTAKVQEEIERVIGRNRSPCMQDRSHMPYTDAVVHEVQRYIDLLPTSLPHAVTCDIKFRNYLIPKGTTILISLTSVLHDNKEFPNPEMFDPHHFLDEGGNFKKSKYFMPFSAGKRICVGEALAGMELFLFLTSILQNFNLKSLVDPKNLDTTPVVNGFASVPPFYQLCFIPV
Chain of Ubiquitin carboxyl-terminal hydrolase 1 (Homo sapiens) (O94782 whole entry, looked up): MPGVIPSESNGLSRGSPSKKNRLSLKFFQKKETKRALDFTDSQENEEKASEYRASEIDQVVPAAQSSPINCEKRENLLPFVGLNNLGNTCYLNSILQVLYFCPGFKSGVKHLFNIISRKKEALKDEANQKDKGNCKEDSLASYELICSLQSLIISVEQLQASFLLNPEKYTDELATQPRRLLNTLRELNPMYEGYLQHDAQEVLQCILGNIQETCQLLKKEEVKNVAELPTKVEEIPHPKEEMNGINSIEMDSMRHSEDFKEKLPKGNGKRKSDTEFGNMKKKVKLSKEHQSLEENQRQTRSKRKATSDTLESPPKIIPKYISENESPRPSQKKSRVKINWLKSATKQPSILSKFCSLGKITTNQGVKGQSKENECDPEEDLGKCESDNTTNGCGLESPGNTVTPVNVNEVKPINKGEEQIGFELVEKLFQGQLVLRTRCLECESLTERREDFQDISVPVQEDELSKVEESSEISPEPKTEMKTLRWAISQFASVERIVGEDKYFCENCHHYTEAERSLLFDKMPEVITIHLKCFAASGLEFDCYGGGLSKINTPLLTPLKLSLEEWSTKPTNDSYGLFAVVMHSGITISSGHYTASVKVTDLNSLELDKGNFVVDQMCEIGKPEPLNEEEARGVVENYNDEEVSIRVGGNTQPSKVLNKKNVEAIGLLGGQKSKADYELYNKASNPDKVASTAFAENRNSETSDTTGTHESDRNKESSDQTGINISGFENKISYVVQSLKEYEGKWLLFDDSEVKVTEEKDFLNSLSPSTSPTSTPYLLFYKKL
Chain of Glucocorticoid receptor (Homo sapiens) (P04150 whole entry, looked up, the tested form may be a part): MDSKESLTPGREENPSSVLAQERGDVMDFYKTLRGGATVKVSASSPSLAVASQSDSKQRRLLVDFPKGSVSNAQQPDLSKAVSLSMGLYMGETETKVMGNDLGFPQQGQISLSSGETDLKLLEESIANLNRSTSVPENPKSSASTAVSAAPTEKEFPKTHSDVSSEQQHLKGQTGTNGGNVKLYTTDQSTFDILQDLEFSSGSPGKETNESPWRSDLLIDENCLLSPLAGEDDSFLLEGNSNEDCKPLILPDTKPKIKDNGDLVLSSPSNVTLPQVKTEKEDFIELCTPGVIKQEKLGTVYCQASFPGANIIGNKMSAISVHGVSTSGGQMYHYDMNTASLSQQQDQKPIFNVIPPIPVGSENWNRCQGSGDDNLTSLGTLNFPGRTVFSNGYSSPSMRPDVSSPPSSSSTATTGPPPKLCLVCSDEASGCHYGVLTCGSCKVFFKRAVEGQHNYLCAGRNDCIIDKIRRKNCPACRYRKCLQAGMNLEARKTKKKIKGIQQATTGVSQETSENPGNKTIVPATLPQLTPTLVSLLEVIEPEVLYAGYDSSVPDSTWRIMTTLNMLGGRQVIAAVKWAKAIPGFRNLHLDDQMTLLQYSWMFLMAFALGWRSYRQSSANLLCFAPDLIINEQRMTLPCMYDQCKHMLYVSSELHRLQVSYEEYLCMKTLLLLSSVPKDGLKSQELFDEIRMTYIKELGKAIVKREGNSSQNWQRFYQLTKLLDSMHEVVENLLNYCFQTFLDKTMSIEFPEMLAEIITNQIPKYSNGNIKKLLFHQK
Chain of 3',5'-cyclic-AMP phosphodiesterase 4B (Homo sapiens) (Q07343 whole entry, looked up): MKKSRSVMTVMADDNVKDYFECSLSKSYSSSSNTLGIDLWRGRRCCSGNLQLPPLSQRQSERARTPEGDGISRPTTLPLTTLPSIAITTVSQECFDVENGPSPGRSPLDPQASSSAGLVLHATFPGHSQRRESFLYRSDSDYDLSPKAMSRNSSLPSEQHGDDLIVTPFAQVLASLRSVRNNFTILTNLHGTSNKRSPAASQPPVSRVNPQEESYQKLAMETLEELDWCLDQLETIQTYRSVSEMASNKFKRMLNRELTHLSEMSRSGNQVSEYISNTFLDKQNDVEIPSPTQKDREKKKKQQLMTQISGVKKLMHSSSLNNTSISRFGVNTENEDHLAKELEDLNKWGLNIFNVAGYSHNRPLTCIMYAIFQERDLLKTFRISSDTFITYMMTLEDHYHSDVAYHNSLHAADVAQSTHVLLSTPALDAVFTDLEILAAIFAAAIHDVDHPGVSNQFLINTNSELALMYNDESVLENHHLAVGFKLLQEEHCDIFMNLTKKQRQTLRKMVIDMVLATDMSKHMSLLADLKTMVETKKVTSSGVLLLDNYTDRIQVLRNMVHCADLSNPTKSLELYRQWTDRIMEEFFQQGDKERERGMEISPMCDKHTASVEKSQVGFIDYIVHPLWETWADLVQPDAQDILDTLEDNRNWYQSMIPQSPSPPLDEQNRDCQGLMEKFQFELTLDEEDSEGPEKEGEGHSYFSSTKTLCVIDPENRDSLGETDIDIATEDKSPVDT
Chain of Cytochrome P450 2D6 (Homo sapiens) (P10635 whole entry, looked up): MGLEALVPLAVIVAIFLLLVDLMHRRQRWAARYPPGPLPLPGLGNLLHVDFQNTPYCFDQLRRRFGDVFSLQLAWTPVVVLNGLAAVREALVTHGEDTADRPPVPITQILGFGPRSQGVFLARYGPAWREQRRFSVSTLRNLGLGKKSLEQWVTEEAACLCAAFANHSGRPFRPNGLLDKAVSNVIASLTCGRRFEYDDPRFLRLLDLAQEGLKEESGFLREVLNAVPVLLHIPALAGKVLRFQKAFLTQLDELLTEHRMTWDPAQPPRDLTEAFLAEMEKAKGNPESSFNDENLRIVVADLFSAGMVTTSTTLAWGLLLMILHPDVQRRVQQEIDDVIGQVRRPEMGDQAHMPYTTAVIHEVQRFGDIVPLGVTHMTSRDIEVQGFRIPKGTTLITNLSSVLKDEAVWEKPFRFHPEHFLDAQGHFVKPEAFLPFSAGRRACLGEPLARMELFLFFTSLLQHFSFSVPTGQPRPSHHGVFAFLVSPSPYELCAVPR
Chain of Cytochrome P450 1A2 (Homo sapiens) (P05177 whole entry, looked up): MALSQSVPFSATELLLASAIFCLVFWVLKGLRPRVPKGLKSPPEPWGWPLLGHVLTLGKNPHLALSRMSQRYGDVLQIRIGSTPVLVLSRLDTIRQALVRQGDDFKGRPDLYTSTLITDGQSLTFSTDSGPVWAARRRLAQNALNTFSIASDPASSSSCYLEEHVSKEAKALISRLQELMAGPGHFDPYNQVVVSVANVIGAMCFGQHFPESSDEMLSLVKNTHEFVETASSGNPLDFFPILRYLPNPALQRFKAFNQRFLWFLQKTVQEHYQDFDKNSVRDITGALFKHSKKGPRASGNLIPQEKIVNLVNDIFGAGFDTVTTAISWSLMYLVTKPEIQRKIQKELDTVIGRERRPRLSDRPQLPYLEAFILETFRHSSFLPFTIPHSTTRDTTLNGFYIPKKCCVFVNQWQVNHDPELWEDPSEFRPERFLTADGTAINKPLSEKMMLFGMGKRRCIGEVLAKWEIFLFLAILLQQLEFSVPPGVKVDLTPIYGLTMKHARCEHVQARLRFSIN

Compound | Potency [1] | activity change, negative = inhibition [2] | Potency [3] | activity, negative = inhibition [4] | Potency [5] | Potency [6] | Potency [7] | activity change, negative = inhibition [8] | max response [8, 19] [%] | max response [8, 20] [%] | outcome [9] | Potency [10] | Potency [11] | Potency [12] | Potency [13] | Potency [14] | outcome [15] | Potency [16] | Potency [17] | activation [18]
O=C(c1ccncc1)N1CCC2(CC1)CCN(c1ccccn1)CC2 | > 11.4 µM (inactive) | 8.14% (inactive) | 12.6 µM (active) | -1.09% (inactive) | > 46 µM (inactive) | inactive | inactive | 6.99% (inactive) | 10.7 | 20.3 | inactive | – | – | – | – | – | – | – | – | –
CN(C)c1ccc(-c2nc(NCc3cccnc3)c3ccccc3n2)cc1 | 9.34 µM (active) | -8.92% (inactive) | 1.58 µM (active) | 19.7% (inactive) | > 46 µM (inactive) | inactive | inactive | 8.26% (inactive) | -14.2 | -5.05 | inactive | > 46 µM (inactive) | 2 µM (active) | inactive | 7.94 µM (active) | inactive | inactive | inactive | – | –
O=C(c1cccc(F)c1)N1CCC2(CCN(Cc3ccncc3)CC2)CC1 | > 11.4 µM (inactive) | -25.9% (inactive) | 12.6 µM (active) | -0.6% (inactive) | > 46 µM (inactive) | inactive | inactive | 2.27% (inactive) | 4.86 | 11.8 | inactive | – | – | inactive | – | – | – | – | 2.51 µM (active) | –
O=C(Oc1ccccc1)N1CCC2(CC1)CCN(c1ccncc1)CC2 | > 11.4 µM (inactive) | 9.96% (inactive) | inactive | 16.5% (inactive) | > 46 µM (inactive) | inactive | inactive | 1.8% (inactive) | -5.74 | -3.08 | inactive | – | – | – | – | – | – | – | – | –
CN(C)Cc1ccccc1-c1cc(-n2ccnc2)ncn1 | > 11.4 µM (inactive) | -2.52% (inactive) | 5.01 µM (active) | 1.39% (inactive) | > 46 µM (inactive) | inactive | inactive | 11.3% (inactive) | 4.13 | 14.2 | inactive | > 46 µM (inactive) | – | inactive | 2.51 µM (active) | inactive | inactive | inactive | – | –
CC(=O)N1CCC2(CCN(Cc3ccccc3)CC2)CC1 | > 11.4 µM (inactive) | -7.18% (inactive) | inactive | -5.27% (inactive) | > 46 µM (inactive) | inactive | inactive | -3.2% (inactive) | -4.28 | -4.62 | inactive | – | – | – | – | – | – | – | – | –
N#Cc1ccc(CN2CCC3(CC2)CCN(C(=O)c2cc(C(F)(F)F)cc(C(F)(F)F)c2)CC3)cc1 | > 11.4 µM (inactive) | 7.04% (inactive) | inactive | 3.33% (inactive) | > 46 µM (inactive) | inactive | inactive | 1.9% (inactive) | 7.25 | 11 | inactive | – | – | – | – | – | – | – | – | –
O=C(Nc1cccc(F)c1)N1CC[C@@]2(CCCN(C(=O)c3cc(C(F)(F)F)cc(C(F)(F)F)c3)C2)C1 | > 11.4 µM (inactive) | -8.61% (inactive) | inactive | -4.49% (inactive) | > 46 µM (inactive) | inactive | inactive | 5.77% (inactive) | -3.02 | 6 | inactive | – | – | – | – | – | – | – | – | –
COCC(=O)N1CCC2(CCN(Cc3ccccc3OC)CC2)CC1 | > 11.4 µM (inactive) | -3.62% (inactive) | inactive | -4.34% (inactive) | > 46 µM (inactive) | inactive | inactive | -2.32% (inactive) | -22.5 | -24 | inactive | – | – | – | – | – | – | – | – | –
CN1CCCC2(CCN(C(=O)c3cccc(F)c3)CC2)C1 | > 11.4 µM (inactive) | -7.14% (inactive) | 31.6 µM (active) | 6.64% (inactive) | > 46 µM (inactive) | inactive | inactive | 0.413% (inactive) | 7.52 | 10.1 | inactive | – | inactive | – | inactive | – | – | – | 20 µM (active) | –
CN(C)Cc1ccccc1-c1cncnc1NC1CC1 | > 11.4 µM (inactive) | -1.86% (inactive) | 15.8 µM (active) | 2.98% (inactive) | > 46 µM (inactive) | inactive | inactive | 6.51% (inactive) | 18.3 | 22.5 | inactive | > 46 µM (inactive) | – | inactive | – | inactive | inactive | – | – | –
COc1ccccc1-c1nc(NCCNC(C)=O)c2ccccc2n1 | > 11.4 µM (inactive) | -11.3% (inactive) | 15.8 µM (active) | 5.28% (inactive) | > 46 µM (inactive) | inactive | inactive | 5.2% (inactive) | 8.82 | 14.5 | inactive | > 46 µM (inactive) | – | – | 6.31 µM (active) | inactive | inactive | inactive | – | -0.258% (inactive)
O=C(c1ccncc1)N1CCC2(CCCN(C(c3ccccc3)c3ccccc3)C2)CC1 | > 11.4 µM (inactive) | 22.9% (inactive) | 0.2 µM (active) | 11.1% (inactive) | > 46 µM (inactive) | inactive | inactive | 2.92% (inactive) | 12.6 | 17.9 | inactive | – | – | inactive | 0.0398 µM (active) | – | – | – | 5.01 µM (active) | –
